This note sets out measurements from article PMC5540273 (PLoS ONE, 2017).

“And” between values parts separate entries of the source, which are not always exact repeats. Identical values can stand only once. Like-named read-outs stand apart in the source and are kept apart here.

The test system of assay [1] is T1, MST1.
T1 construct: gene STK4
As to conditions: concentration: 1 μM, replicates: in singlicate, n = 1.

In assay [2] the test system is T2, MST2.
T2 construct: gene STK3
To be noted: concentration: 1 μM, replicates: in singlicate; n = 1.

Assay [3] has as its system T3, MST3.
T3 construct: gene STK24
To be noted: concentration: 1 μM, replicates: in singlicate, n = 1.

The test system of assay [4] is MST4. To be noted: concentration: 1 μM, replicates: in singlicate, n = 1.
Assay [5] relates to MTOR. To be noted: concentration: 1 μM, replicates: in singlicate, n = 1.
Assay [6] relates to MUSK. To be noted: concentration: 1 μM, replicates: in singlicate; n = 1.
The subject of assay [7] is MYLK2. As to conditions: concentration: 1 μM, replicates: in singlicate, n = 1.
In assay [8] the test system is MYLK4. As to conditions: concentration: 1 μM, replicates: in singlicate, n = 1.
Assay [9] deals with MYLK. As to conditions: concentration: 1 μM, replicates: in singlicate, n = 1.
Assay [10] deals with MYO3A. To be noted: concentration: 1 μM, replicates: in singlicate, n = 1.
In assay [11] the test system is MYO3B. As to conditions: concentration: 1 μM, replicates: in singlicate, n = 1.
The subject of assay [12] is T4, NDR1.
T4 construct: gene STK38
As to conditions: concentration: 1 μM, replicates: in singlicate, n = 1.

For assay [13], the system named is NDR2. As to conditions: concentration: 1 μM, replicates: in singlicate, n = 1.
In assay [14] the test system is NEK10. As to conditions: concentration: 1 μM, replicates: in singlicate, n = 1.
The subject of assay [15] is NEK11. As to conditions: concentration: 1 μM, replicates: in singlicate; n = 1.
Assay [16] deals with NEK1. To be noted: concentration: 1 μM, replicates: in singlicate, n = 1.
Assay [17] deals with NEK2. As to conditions: concentration: 1 μM, replicates: in singlicate, n = 1.
Assay [18] has as its system NEK3. To be noted: concentration: 1 μM, replicates: in singlicate, n = 1.
For assay [19], the system named is NEK4. To be noted: concentration: 1 μM, replicates: in singlicate, n = 1.
Assay [20] deals with NEK5. To be noted: concentration: 1 μM, replicates: in singlicate, n = 1.
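Note: KINOMEscan kinase panel screen.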

As to `O=C(Nc1cccc(-c2nn3ncccc3c2-c2ccnc(Nc3cccc(C(F)(F)F)c3)n2)c1)c1c(F)cccc1F` [GSK299495], the “%Inh” value in assay [1] worked out at 9%; in assay [2] it was 23%; in assay [3], 0%; in [4] it was 0%; in assay [5], 17%; in [6], 26%. Besides, the “%Inh” value was found to be 0% in [7]; 0% in assay [8]; 11% in [9]; 41% in assay [10]; 4% in assay [11]; 0% in [12]. The “%Inh” value was 0% in assay [13]; 17% in [14]; 19% in assay [15]; 0% in assay [16]; 0% in [17]; 11% in assay [18]. For the same compound, the “%Inh” value in [19] is 0%; in assay [20] it was 13%.

For `COCCNC(=O)c1ccc(-c2cc(C(=O)NC3CC3)cc(F)c2C)cc1` [GW868318], the “%Inh” value in assay [1] was found to be 17%; in assay [2], 24%; in assay [3], 3%; in assay [4], 38%; in assay [5], 0%; in assay [6], 28%. The “%Inh” value in assay [7] is listed as 1%; in assay [8], 5%; in [9], 29%; in assay [10], 5%; in [11], 24%; in [12], 33%. In addition, the “%Inh” value in [13] is on record as 21%; in assay [14], 3%; in [15] it was 27%; in [16], 0%; in [17], 0%; in assay [18] it was 26%. Moreover, the “%Inh” value is on record as 14% in assay [19] and 8% in [20].

In the case of `c1ccc(-c2cc(-c3c[nH]nc3-c3ccccn3)ccn2)cc1` [GW576604], the “%Inh” value in assay [1] was determined as 0%; in assay [2], 0%; in assay [3] it was 0%; in assay [4] it was 0%; in assay [5], 10%; in assay [6] it was 0%. Also, the “%Inh” value in assay [7] turned out to be 3%; in assay [8], 0%; in assay [9], 6%; in assay [10], 18%; in [11], 0%; in [12], 17%. Moreover, the “%Inh” value in [13] is recorded as 23%; in assay [14], 19%; in [15] it was 3%; in [16], 0%; in assay [17], 0%; in assay [18] it was 2%. Also, the “%Inh” value in assay [19] and in [20] was 0% each time.

As for `Cl.Oc1cccc(Nc2ccnc3cc(-c4ccncc4)ccc23)c1` [GW494601], the “%Inh” value in [1] is 0%; in assay [2], 0%; in assay [3], 13%; in assay [4], 0%; in assay [5], 4%; in [6], 0%. The “%Inh” value in assay [7] is 24%; in assay [8] it was 0%; in [9] it was 95.9%; in assay [10] it was 40%; in [11], 0%; in assay [12] it was 24%. Besides, the “%Inh” value was found to be 37% in assay [13]; 0% in assay [14]; 49% in assay [15]; 0% in assay [16]; 0% in assay [17]; 1% in [18]. In addition, the “%Inh” value in [19] and in [20] was 0% throughout.

As for `CC(C)(CN)c1nc(-c2ccc(Cl)c(O)c2)c(-c2ccncc2)[nH]1.O=C(O)C(F)(F)F` [SB-477794], the “%Inh” value in [1] (1 µM) is 0% and 11%; in assay [2], 0%; in assay [3] (1 µM), 0% and 1%; in assay [4] (1 µM), 11% and 1%; in assay [5] (1 µM) it was 35% and 17%; in [6], 0%. The “%Inh” value in assay [7] (1 µM) is 0% and 5%; in assay [8] (1 µM), 0% and 6%; in assay [9] (1 µM), 1% and 21%; in assay [10] (1 µM) it was 25% and 59%; in assay [11] (1 µM), 0% and 47%; in [12] (1 µM), 40% and 49%. In addition, the “%Inh” value in [13] (1 µM) was 63% and 52%; in assay [14] (1 µM), 19% and 24%; in assay [15] it was 0%; in [16] (1 µM), 0% and 100%; in assay [17] (1 µM), 12% and 0%; in [18] (1 µM) it was 26% and 0%. Besides, the “%Inh” value in [19] (1 µM) is 21% and 10%; in assay [20] (1 µM), 13% and 3%.

On to `O=c1cc(N2CCOCC2)nc2n(Cc3cccc(F)c3)ccn12` [GSK2297430], for which the “%Inh” value in assay [1] is listed as 23%; in assay [2], 0%; in assay [3], 3%; in [4] it was 0%; in assay [5], 52%; in [6], 3%. The “%Inh” value in [7] was 0%; in assay [8], 0%; in assay [9], 4%; in assay [10] it was 0%; in assay [11], 0%; in [12] it was 0%. The “%Inh” value was determined as 0% in assay [13]; 24% in assay [14]; 0% in [15]; 0% in [16]; 0% in assay [17]; 0% in [18]. In addition, the “%Inh” value in [19] and in assay [20] was 0% each time.

On to `CN1c2ccc(CNc3ccc(F)cc3)cc2-c2c(cnn2C)S1(=O)=O`, for which the “%Inh” value in [1] turned out to be 0%; in [2] it was 0%; in assay [3], 0%; in assay [4], 0%; in assay [5], 24%; in [6], 0%. Besides, the “%Inh” value came to 0% in assay [7]; 0% in assay [8]; 4% in assay [9]; 0% in assay [10]; 0% in assay [11]; 16% in assay [12]. Further, the “%Inh” value in assay [13] amounted to 0%; in assay [14], 0%; in assay [15], 0%; in assay [16], 1%; in [17], 0%; in assay [18], 28%. Besides, the “%Inh” value in assay [19] and in assay [20] was 0% throughout.

In the case of `CCn1cnc2c(N)ncnc21` [GW345098], the “%Inh” value in [1] was found to be 8%; in assay [2], 7%; in assay [3], 20%; in [4], 0%; in [5], 0%; in assay [6] it was 2%. Further, the “%Inh” value in [7] is reported as 2%; in assay [8], 7%; in [9], 29%; in assay [10], 12%; in [11], 0%; in [12], 15%. The “%Inh” value is 8% in [13]; 39% in [14]; 0% in [15]; 0% in [16]; 13% in [17]; 3% in assay [18]. Moreover, the “%Inh” value was determined as 12% in [19] and 10% in [20].

As to `O=C1NC(=O)C(N2CCc3ccccc32)=C1c1cccc(Cl)c1` [SB-408010], the “%Inh” value in assay [1] is given as 0%; in assay [2], 63%; in assay [3], 4%; in [4], 0%; in assay [5] it was 0%; in assay [6] it was 0%. Besides, the “%Inh” value in assay [7] came to 0%; in assay [8], 0%; in assay [9], 8%; in assay [10], 9%; in [11], 21%; in [12], 6%. The “%Inh” value is on record as 7% in [13]; 43% in [14]; 0% in assay [15]; 3% in [16]; 12% in assay [17]; 14% in assay [18]. Further, the “%Inh” value in assay [19] and in assay [20] was 0% each time.

Turning to `CN1c2ccc(NCc3ccc(F)cc3)cc2-c2c(cnn2C)S1(=O)=O`, the “%Inh” value in assay [1] is reported as 0%; in assay [2] it was 28%; in [3], 0%; in assay [4], 0%; in assay [5] it was 20%; in assay [6] it was 3%. The “%Inh” value in assay [7] stood at 0%; in [8] it was 0%; in [9], 12%; in assay [10] it was 0%; in [11] it was 0%; in [12] it was 22%. Besides, the “%Inh” value is listed as 0% in assay [13]; 2% in [14]; 0% in assay [15]; 0% in assay [16]; 0% in [17]; 33% in [18]. Further, the “%Inh” value in assay [19] and in assay [20] was 0% in each case.
